Results reported in the supplement of paper PMC10981050.
Where a name gives a salt, the structure may show the parent alone.

The molecules below were run on MARIMO (assay: cell viability relative to vehicle control; higher = less cytotoxic). Conditions: 10 µM; SRSF2 genotype: SRSF2 P95H/wt.
In short: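 Mutant clones made by CRISPR editing and their isogenic wild-type counterparts, from four leukaemia lines, were exposed to a single 10 µM dose of each library compound for 48 h. The supernatant was then removed and CellTiter-Glo luminescence was read. Viability was reported as percent of the on-plate vehicle control.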
`CS(=O)(=O)Nc1cc2occ(NC=O)c(=O)c2cc1Oc1ccccc1` [Iguratimod] was tested, and the cell viability was 107%. `Cc1ccnc(NS(=O)(=O)c2ccc(N)cc2)n1` [Sulfamerazine] gave a cell viability of 105%. For `CC(=CCNc1ncnc2nc[nH]c12)CO` [Trans-Zeatin], the cell viability was 99%. `CCCC(CCC)C(=O)O` [Valproic acid sodium salt (Sodium valproate)] gave a cell viability of 84.2%. `C[C@]1(COc2ccc(N3CCC(Oc4ccc(OC(F)(F)F)cc4)CC3)cc2)Cn2cc([N+](=O)[O-])nc2O1` [Delamanid] gave a cell viability of 94.6%. In the case of `COc1ccc(CCC(=O)Nc2nc3ccc(Cl)cc3s2)cc1OC`, the cell viability was 97.3%.

Same assay, conditions: 10 µM; SRSF2 genotype: SRSF2 wt/wt
With `CO[C@H]1/C=C/O[C@@]2(C)Oc3c(C)c(O)c4c(O)c(c(/C=N/N5CCN(C6CCCC6)CC5)c(O)c4c3C2=O)NC(=O)/C(C)=C\C=C\[C@H](C)[C@H](O)[C@@H](C)[C@@H](O)[C@@H](C)[C@H](OC(C)=O)[C@@H]1C` [Rifapentine] the cell viability was 109%. Work on `O=C1NC(=O)/C(=C/c2ccc3c(c2)OC(F)(F)O3)S1` yielded a cell viability of 99.8%. `CCOC(=O)c1ccc(N)cc1` [Benzocaine] showed a cell viability of 91.7%. In the case of `Cn1nc(C(C)(C)C)cc1C(=O)N[C@@H](Cc1cccc(Cl)c1)C(=O)NCC#N` [Cathepsin Inhibitor 1], the cell viability was 100%. In the case of `Cc1c(C(=O)Nc2ccc(N3CCC(N4CCOCC4)CC3)c(C#N)c2)cnn1-c1ccc(Cl)cc1`, the cell viability was 12.2%. For `CCOC(=O)[C@H](CCc1ccccc1)N[C@@H](C)C(=O)N(CC(=O)O)C1Cc2ccccc2C1` [Delapril Hydrochloride], the cell viability was 100%.
